Measurements reported in PubChem BioAssay (Tox21).
Where “and” joins values, the source holds several entries; their conditions need not be identical. Identical values can stand only once. Records with an inconclusive call do not appear. Some structures have more than one record in an assay (separate samples or runs), and their calls can disagree. Calls of active or inactive are those of the source. Unless noted, the call rests on the fitted dose curve; in most records, active means well fitted curve in the direction sought with a large enough effect in the repeat runs; inconclusive means weak or mixed curves; inactive means no such curve, though single readings can be large; an effect the other way counts as inactive or inconclusive.

Assays:
[1] = qHTS assay to identify small molecule agonists of the hypoxia (HIF-1) signaling pathway (AID 1224846; active means well fitted activation curve with a large enough effect in the signal ratio in the repeat runs, not every such curve was filed as active; the % refers to the signal ratio); conditions: HRE-bla ME-180 cells, beta-lactamase ratio, 17 h; series mostly up to 76.8 µM
In short: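 Compounds added to ME-180 cells carrying hypoxia-response-element beta-lactamase reporter (0.5% dialyzed FBS, 5 h preplating), 17 h at 37C; agonist activity detected by CCF4-AM B/G FRET read-out.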

[2] = qHTS assay to identify small molecule agonists of H2AX - cell viability counter screen (AID 1224847; calls by dose curve; further: nearly all actives have a fitted effect of over 30% in size; further: potency means the concentration at half of the fitted maximal effect;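 on activity change, negative = cytotoxicity: wild-type CHO-K1 cells; top concentration of the series differs between compounds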); conditions: CHO-K1 viability, CellTiter-Glo luminescence, 3 h; series mostly up to 154 µM
In short: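 After overnight plating of 1000 CHO-K1 cells per well, a 15-concentration compound series was applied for 3 hr at 37C. Luminescence from CellTiter-Glo, read following 30 min at room temperature, reflected cell viability.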

[3] = qHTS RealTime-Glo MT Cell Viability Assay in HepG2 cells - 24 hour (AID 1224867); conditions: RealTime-Glo luminescence; series mostly up to 76.8 µM; further: nearly all actives have a fitted effect of over 50% in size; further: potency means the concentration at half of the fitted maximal effect
In short: (§1)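 Compound treatment began 5 h after plating HepG2 cells (600/well) with NanoLuc luciferase and prosubstrate. Plates stayed at 37 C for 40 h; luminescence was captured at six time points, 0 h through 40 h.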

[4] = qHTS RealTime-Glo MT Cell Viability Assay in HEK293 cells - 32 hour (AID 1224868); conditions: RealTime-Glo luminescence; series mostly up to 76.8 µM; further: nearly all actives have a fitted effect of over 50% in size; further: potency means the concentration at half of the fitted maximal effect; on activity change, negative = cytotoxic: top concentration of the series differs between compounds
In short: (§2)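 Quantitative high-throughput screen of the Tox21 10K library in HEK293: cells and RealTime-Glo reagents plated together, compound added at 5 h, luminescence monitored through 40 h at 37 C.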

[5] = qHTS RealTime-Glo MT Cell Viability Assay in HepG2 cells - 40 hour (AID 1224870); conditions: RealTime-Glo luminescence; series mostly up to 76.8 µM; further: nearly all actives have a fitted effect of over 50% in size; further: potency means the concentration at half of the fitted maximal effect
In short: (§3)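 HepG2 cells (600/well) mixed with RealTime-Glo MT reagent, settled 5 h at 37 C/5% CO2 before compound addition. Nonlytic NanoLuc luminescence from viable-cell prosubstrate reduction read repeatedly during 40 h treatment at 37 C.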

[6] = A CellTox Green Cytotoxicity Assay to monitor cytotoxicity in HEK293 cells - 40 hour (AID 1224871); conditions: CellTox Green fluorescence; series mostly up to 76.8 µM; further: nearly all actives have a fitted effect of over 45% in size; further: potency means the concentration at half of the fitted maximal effect
In short: (§4)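 Fluorescence from a DNA-binding dye excluded by viable cells was measured repeatedly in the same HEK293 wells (600 cells/well) during continuous compound exposure at 37 C. Each assay gives one read point: 0, 8, 16, 24, 32 or 40 h.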

[7] = qHTS RealTime-Glo MT Cell Viability Assay in HepG2 cells - 8 hour (AID 1224873); conditions: RealTime-Glo luminescence; series mostly up to 76.8 µM; further: nearly all actives have a fitted effect of over 55% in size
In short: as §3

[8] = qHTS RealTime-Glo MT Cell Viability Assay in HEK293 cells - 40 hour (AID 1224874); conditions: RealTime-Glo luminescence; max response: stronger effect = lower value; further: nearly all actives have a fitted effect of over 50% in size; further: potency means the concentration at half of the fitted maximal effect
In short: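 Luminescence, which tracks viable cell number through reduction of the prosubstrate to a NanoLuc substrate, was read over continuous 37 C culture. Cells (600/well) were premixed with reagent and rested 5 h before 23 nL of compound in DMSO was pinned.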

[9] = A CellTox Green Cytotoxicity Assay to monitor cytotoxicity in HEK293 cells - 24 hour (AID 1224875); conditions: CellTox Green fluorescence; series mostly up to 76.8 µM; further: nearly all actives have a fitted effect of over 45% in size; further: potency means the concentration at half of the fitted maximal effect
In short: as §4

[10] = A CellTox Green Cytotoxicity Assay to monitor cytotoxicity in HepG2 cells - 16 hour (AID 1224876); conditions: CellTox Green fluorescence; series mostly up to 76.8 µM; further: nearly all actives have a fitted effect of over 45% in size; further: potency means the concentration at half of the fitted maximal effect
In short: (§5)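 Real-time cytotoxicity: fluorescence of a cell-impermeant cyanine dye binding DNA of dead HepG2 cells, measured repeatedly (0–40 h) during compound exposure at 37 C. Cells seeded 600/well with reagent, dosed after 5 h.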

[11] = qHTS RealTime-Glo MT Cell Viability Assay in HepG2 cells - 32 hour (AID 1224877); conditions: RealTime-Glo luminescence; series mostly up to 76.8 µM; further: nearly all actives have a fitted effect of over 55% in size; further: potency means the concentration at half of the fitted maximal effect
In short: as §1

[12] = A CellTox Green Cytotoxicity Assay to monitor cytotoxicity in HepG2 cells - 24 hour (AID 1224878); conditions: CellTox Green fluorescence; series mostly up to 76.8 µM; further: nearly all actives have a fitted effect of over 45% in size; further: potency means the concentration at half of the fitted maximal effect
In short: as §5

[13] = A CellTox Green Cytotoxicity Assay to monitor cytotoxicity in HepG2 cells - 40 hour (AID 1224879); conditions: CellTox Green fluorescence; series mostly up to 76.8 µM; further: nearly all actives have a fitted effect of over 40% in size; further: potency means the concentration at half of the fitted maximal effect
In short: as §5

[14] = A CellTox Green Cytotoxicity Assay to monitor cytotoxicity in HEK293 cells - 0 hour (AID 1224869); conditions: CellTox Green fluorescence; series mostly up to 76.8 µM; further: nearly all actives have a fitted effect of over 50% in size
In short: as §4

[15] = qHTS RealTime-Glo MT Cell Viability Assay in HEK293 cells - 16 hour (AID 1224872); conditions: RealTime-Glo luminescence; series mostly up to 76.8 µM; further: nearly all actives have a fitted effect of over 50% in size; further: potency means the concentration at half of the fitted maximal effect; on activity change, negative = cytotoxicity: top concentration of the series differs between compounds
In short: as §2

[16] = qHTS assay to identify small molecule agonists of the hypoxia (HIF-1) signaling pathway - cell viability counter screen (AID 1224844; calls by dose curve; further: nearly all actives have a fitted effect of over 50% in size); conditions: HRE-bla ME-180 viability, CellTiter-Glo luminescence, 17 h; series mostly up to 76.8 µM
In short: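 Cytotoxicity measured by CellTiter-Glo ATP luminescence in the wells also read for beta-lactamase signal. Cells were HRE-bla ME-180 (2,000/well, 0.5% dialyzed FBS), exposed to compounds for 17 h at 37C.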

[17] = qHTS assay to identify small molecule antagonists of the estrogen related receptor (ERR) signaling pathway from Tox21 library (AID 1224848); conditions: ERR reporter cell line, luciferase antagonist mode, 18 h; series mostly up to 92.4 µM; further: nearly all actives have a fitted effect of over 50% in size; further: potency means the concentration at half of the fitted maximal effect
In short: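 Quantitative high-throughput format: ERR reporter cells (2,000/well) pre-incubated 6 h, treated 18 h at 37 C with compounds in DMSO alongside positive and negative controls, then read by ONE-Glo luminescence.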

[18] = qHTS assay to identify small molecule agonists of the estrogen related receptor (ERR) signaling pathway from Tox21 library (AID 1224849; calls by dose curve; further: nearly all actives have a fitted effect of over 15% in size); conditions: ERR reporter cell line, ONE-Glo luciferase, 18 h
In short: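 Luminescent agonist read-out (One-Glo, 30-minute room-temperature incubation) following 18-hour compound treatment at 37 C of the ERR cell line, which had been plated 6 hours before dosing.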
On the % scale 0 is the no-effect control and ±100 the full control effect.

Nc1ccc2c(c1)CN1C(=O)c3ccccc3C1=N2
inactive: activation [1] 0.64% [at 15.8 µM] | activity change, negative = cytotoxicity [3] -3.47% [at 15.8 µM] | activity change, negative = cytotoxic [5] 1.05% [at 15.8 µM] | viability change, negative = cytotoxic [7] -9.67% [at 15.8 µM] | activity change, negative = cytotoxic [11] -0.629% [at 15.8 µM]
active: Potency [2] 17 µM | Potency [4] 4.65 µM | Potency [6] 10.4 µM | Potency [8] 3.69 µM | Potency [9] 10.4 µM | Potency [10] 10.4 µM | Potency [12] 10.4 µM | Potency [13] 10.4 µM

COc1ccc(OC(F)(F)F)cc1CN[C@H]1CCCN[C@H]1c1ccccc1
inactive: outcome [1] | Potency [14]
active: Potency [2] 113 µM | Potency [3] 54.9 µM | Potency [4] 43.6 µM | Potency [5] 54.9 µM | Potency [15] 49 µM | Potency [8] 43.6 µM | Potency [10] 54.9 µM | Potency [11] 54.9 µM | Potency [12] 49 µM | Potency [13] 49 µM

CN[C@H]1CC[C@@H](c2ccc(Cl)c(Cl)c2)c2ccccc21
active: Potency [2] 49.2 µM | Potency [17] 26.6 µM | Potency [3] 23.9 µM | Potency [4] 23.9 µM | Potency [5] 23.9 µM | Potency [8] 23.9 µM | Potency [10] 19 µM | Potency [11] 23.9 µM | Potency [12] 19 µM | Potency [13] 16.9 µM
inactive: Potency [16] | activity change, positive = activation ([18]; at 42.5 µM (top of the series)) -39%

C[C@](N)(Cc1ccc(O)c(O)c1)C(=O)O
inactive: Potency [16] | outcome [1] | Potency [2] | Potency [3] | Potency [4] | Potency [5] | Potency [6] | Potency [15] | Potency [7] | max response [8] -19.7% and -21.3% and 9.87% | Potency [9] | Potency [10] | Potency [11] | Potency [12] | Potency [13]

CC(C)NCC(O)c1ccc(O)c(O)c1 (stereo unspecified)
43.1 µM (active) and inactive: Potency [4]
inactive: Potency [16] | Potency [2] | Potency [17] | activity change, positive = activation ([18]; at 42.5 µM (top of the series)) 7.23% | activity change, positive = activation ([18]; at 92.4 µM (top of the series)) 4.56% and 1.6% | Potency [3] | Potency [14] | Potency [5] | Potency [6] | Potency [7] | max response [8] 1.41% | Potency [9] | Potency [10] | Potency [11] | Potency [12] | Potency [13]
48.4 µM (active) and inactive: Potency [15]
active: Potency [8] 38.4 µM
